Bioassay records from PubChem BioAssay.
This is a sample that favours compounds with a hit; in the whole collection about 4.6% have one here.
D1 ag = human D1 receptor agonism; P21728; HEK293 T-REx D1 cells, calcium flux, agonist mode; activation, % at 2 µM; hit rate 1% among 360,000; AID 504660
Target sequence (P21728 whole entry, looked up): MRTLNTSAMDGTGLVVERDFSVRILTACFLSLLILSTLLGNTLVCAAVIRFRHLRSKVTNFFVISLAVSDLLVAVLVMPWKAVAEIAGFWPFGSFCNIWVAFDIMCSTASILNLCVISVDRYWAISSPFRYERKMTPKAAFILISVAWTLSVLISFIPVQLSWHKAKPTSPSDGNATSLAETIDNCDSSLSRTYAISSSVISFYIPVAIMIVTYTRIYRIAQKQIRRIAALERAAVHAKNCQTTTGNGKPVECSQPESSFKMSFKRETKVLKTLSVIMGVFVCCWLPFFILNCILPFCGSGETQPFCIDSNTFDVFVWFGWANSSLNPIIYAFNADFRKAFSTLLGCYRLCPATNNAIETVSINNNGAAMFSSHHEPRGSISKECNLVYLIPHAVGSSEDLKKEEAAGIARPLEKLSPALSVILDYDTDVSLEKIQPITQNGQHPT
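Agonism was scored from calcium flux recorded over 180 s (1 read/s) after pintool compound addition, following a 10-cycle baseline. Cells were inducible force-coupled HEK293 TREx D1, plated overnight at 30 C and loaded with no-wash calcium dye.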
D1 antagonist = blocks dopamine activation of the human D1 receptor; P21728; HEK293 TREx D1 cells, calcium flux, dopamine EC80; hits give low values; activity change, negative = inhibition, % at 10 µM; hit rate 3.2% among 360,000; AID 504652; in the data active = activity change below about -30%
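After overnight tetracycline induction at 30 C, force-coupled D1 HEK293 cells took up a no-wash calcium dye at room temperature. Compounds were added and monitored 180 s, and the response to EC80 dopamine was then recorded.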
TRHR PAM = allosterically enhances the human TRH receptor. TRHR cells, fluo-8 calcium fluorescence, EC20 TRH enhancement. enhancement, % at 2 µM. hit rate 0.66% among 360,000; in the data active = enhancement above about 30%
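TRHR-expressing cells loaded with fluo-8 calcium dye were read kinetically (ex 480/em 530) during compound addition, then stimulated with an EC20 of TRH (10 nM final). Enhancement of the Gq-mediated intracellular calcium response was scored.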
TRHR agonist = activates the human TRH receptor; TRHR cells, calcium flux fluo-8, FDSS agonist mode; activation, % at 2 µM; hit rate 0.18% among 360,000
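Agonist-mode FDSS calcium read (Ex 480/Em 530, 1 s cycles) in 1536-well TRHR cells with fluo-8 dye, after 10-cycle baseline and 23 nL compound addition; TRH at EC20 (10 nM final) added afterwards for the enhancer phase.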
D1 PAM = enhances dopamine response at the human D1 receptor; P21728; HEK293 TREx D1 cells, calcium flux, dopamine EC20 potentiation; potentiation, % at 10 µM; hit rate 0.036% among 360,000; AID 504651; in the data active = potentiation above about 30%
Numbers stand for hits; – = inactive; · = no result shown; ! = not active in a repeat. Rule as the data show it, unless noted: active = activation above about 30%; inactive = the rest.

SMILES	D1 ag	D1 antagonist	TRHR PAM	TRHR agonist	D1 PAM
Cc1cccc(-n2c(CC3C(=O)Nc4ccc(C)cc43)nc3ccccc3c2=O)c1 (centres undefined)	–	–	–	–	–
Cc1c(CCN)ccc2c1[nH]c1ccccc12	–	-38	–	–	–
Cc1oc(-c2ccc(Cl)cc2)nc1CN1C(=O)CN=C(c2ccccc2)c2ccccc21	–	–	–	–	–
CCOc1ccc2nc(NC(=O)c3cccn(Cc4ccccc4)c3=O)sc2c1	33	·	–	–	–
COc1ccc(C)cc1NC(=O)N(Cc1ccc2c(c1)OCO2)C1CCN(Cc2ccccc2)CC1	–	–	–	–	–
C[C@H]1OC[C@@H](C[N+](C)(C)C)O1	47	–	–	41	–
CCN(CC)C(=O)c1ccc(NC(=O)CCn2nc(-c3ccc(C)cc3)c3ccccc3c2=O)cc1	–	–	–	–	–
CCn1c(O)c(C=Nc2ccc(S(N)(=O)=O)cc2)c(=O)[nH]c1=S	–	–	–	–	–
CN1CC=C(/C=C/c2ccc(-c3ccccc3)cc2)CC1	–	-40	–	–	–
O=C(CN1C(=O)CN=C(c2ccccc2)c2ccccc21)Nc1cccc(C(F)(F)F)c1	–	–	–	–	–
COC(=O)C1=C(c2ccc(C(C)=O)cc2)C[C@@H]2CC[C@H]1N2C(=O)NCc1ccc(C(F)(F)F)cc1	48	-41	–	–	–
Cc1cccc(N2C(=O)NC(=O)/C(=C/c3ccc(-c4ccc(C(=O)O)c(Cl)c4)o3)C2=O)c1	–	–	–	–	–
COC(=O)C1=C(c2ccc(-c3ccccc3)c(F)c2)C[C@@H]2CC[C@H]1N2C(=O)NCCc1ccccc1	–	–	–	–	–
Cn1c(=O)n(C)c2cc(CNCCc3ccccc3F)ccc21	–	–	–	–	–
CCOc1ccc(NC(=O)Cn2cc(C(=O)c3ccccc3)c3ccccc32)cc1	–	–	–	–	–
NC(=O)c1ccsc1NC(=O)COC(=O)Cc1ccccc1	–	-32	–	–	–
CC(=O)N1CCN(CC(=O)Nc2ccc(C#N)c(Cl)c2)CC1	–	–	–	–	–
COc1ccc(CCn2c(O)c(C=Nc3ccc(F)cc3)c(=O)[nH]c2=O)cc1OC	–	–	38	–	–
CCOc1cc(CNC(C)C(O)c2ccccc2)cc(Cl)c1OCC (centres undefined)	39	–	–	–	–
O=[N+]([O-])c1cc(O)c(O)c([N+](=O)[O-])c1	–	-41	–	–	–
CCOP(=O)(OCC)C(NS(=O)(=O)c1ccccc1)C(Cl)(Cl)Cl (centres undefined)	–	-33	–	–	–
N#Cc1cc2c(nc1SCC(=O)Nc1ccc(Cl)c(C(F)(F)F)c1)C1CCN2CC1	–	–	–	–	–
Cc1cccc(NC(=O)Cn2cc(C(=O)c3ccccc3)c3ccccc32)c1C	–	–	–	–	–
CC(C(=O)c1ccccc1)N1C(=O)c2ccccc2C1=O (centres undefined)	–	–	–	–	–
CCN(CCO)c1ccc(N=Cc2c(O)n(C)c(=S)[nH]c2=O)cc1	75	–	–	–	–
SMILES	D1 ag	D1 antagonist	TRHR PAM	TRHR agonist	D1 PAM
CCOC(=O)C1=C(N)Oc2c(c(=O)oc3ccccc23)C12C(=O)N(C)c1ccccc12 (centres undefined)	–	-67	–	–	–
COC(=O)C1=C(c2ccc3ccccc3c2)C[C@@H]2CC[C@H]1N2C(=O)NCc1ccc(C(F)(F)F)cc1	–	–	–	–	–
CN1C[C@H](CO)C[C@@H]2c3cccc4[nH]cc(c34)C[C@H]21	–	-42	–	–	–
COc1ccccc1CCNC1CCC(C(C)(C)C)CC1 (centres undefined)	89	–	–	–	–
CN1CCN(c2oc(-c3ccc(COc4ccccc4)o3)nc2C#N)CC1	–	–	–	–	–
Cc1ccc(NC(=O)CN2C(=O)CN=C(c3ccccc3)c3ccccc32)cc1	–	–	–	–	–
C/C(=C\c1ccc(N(C)C)cc1)[N+](=O)[O-]	–	–	–	–	–
COc1cc2c(cc1OC)CN(c1ccc([N+](=O)[O-])c(C(F)(F)F)c1)CC2	–	–	37	–	–
COc1cc2[nH]c(=O)n(-c3ccc(C)cc3)c(=O)c2cc1OC	–	-44!	–	–	–
C[C@H](NC(=O)N1C[C@H]2C[C@@H](C1)c1cccc(=O)n1C2)C(=O)Nc1cccc(F)c1	–	–	–	–	–
COc1ccc(OCC(=O)N2CCN(CCc3ccccn3)CC2)cc1	–	–	–	–	–
Cc1ccc(Cn2nc(C)c(C=O)c2Cl)cc1	–	-36	–	–	–
CCN(CC)CCCN=Cc1c(O)n(CCc2ccc(OC)c(OC)c2)c(=O)[nH]c1=O	–	–	–	–	–
CC(OC(=O)c1cn(C)c2ccccc12)C(=O)N(C)c1ccccc1 (centres undefined)	–	–	–	–	–
COc1ccc2[nH]c(C)c(CCNCc3cn(C)c4ccccc34)c2c1	41	-55	–	–	–
COC(=O)C1=C(c2ccccc2OCc2ccccc2)C[C@@H]2CC[C@H]1N2C(=O)NCCOc1ccccc1	–	-31	–	–	–
COC(=O)C1=C(c2ccccc2OCc2ccccc2)C[C@@H]2CC[C@H]1N2C(=O)NCCOc1ccc(OC)cc1	–	-38	–	–	–
CC1(C)C[C@H]2C=C(C=O)[C@]3(C=O)C[C@]3(C)[C@H]2C1	–	-57	–	–	–
CCN(CC)c1ccc(N=Cc2c(O)n(Cc3ccco3)c(=O)[nH]c2=O)cc1	31	–	–	–	–
NC(=O)c1ccc(N=Cc2c(O)n(Cc3ccco3)c(=O)[nH]c2=O)cc1	–	–	–	–	–
CC1(C)CSC(=NCc2ccccc2)N1	152	-38	–	77	36
Nc1cc(Cl)c2nonc2c1[N+](=O)[O-]	–	-32	–	–	–
O=c1[nH]c(=S)n(-c2ccc(Cl)cc2)c(O)c1C=Nc1ccc(N2CCOCC2)cc1	42	–	33	–	–
Cc1ccc(-n2c(=O)[nH]c3ccc(Br)cc3c2=O)cc1	–	–	–	–	–
CCCC(=O)Nc1ccc(N2CCN(CC)CC2)c(Cl)c1	–	-41	–	–	–
SMILES	D1 ag	D1 antagonist	TRHR PAM	TRHR agonist	D1 PAM
O=C(Nc1cccc(C(F)(F)F)c1)OC1CN2CCC1CC2 (centres undefined)	–	–	–	–	–
CCOC(=O)C(O)(c1ccc(NC(=S)NC(=O)c2ccc(Cl)cc2Cl)cc1)C(F)(F)F (centres undefined)	44	–	–	–	–
CN1CCc2nc(SCc3ccccc3Br)c(C#N)cc2C1	–	-35	–	–	–
CCOC(=O)C1(CCc2ccccc2)CCN(Cc2cccc3cnccc23)CC1	–	-45	–	–	–
COc1ccc(NC(=O)CN2C(=O)C(C)N=C(c3ccccc3F)c3cc(Cl)ccc32)c(OC)c1 (centres undefined)	–	–	–	–	–
O=C(Nc1cc(C(F)(F)F)cc(C(F)(F)F)c1)c1cccn(Cc2ccccc2Cl)c1=O	–	–	–	–	–
Cc1[nH]c2c(C(F)(F)F)cccc2c1CCN	–	–	–	–	–
O=[N+]([O-])c1cc(-n2cnnn2)c(O)c([N+](=O)[O-])c1	–	–	–	–	–
COC(=O)C1=C(c2ccc(OCc3ccccc3)cc2)C[C@@H]2CC[C@H]1N2C(=O)NC1CCN(Cc2ccccc2)CC1	–	–	–	–	–
